Source: PubChem (National Center for Advancing Translational Sciences (NCATS))
HP1b binding inh: HTS for Inhibitors of HP1-beta Chromodomain Interactions with Methylated Histone Tails | AID 540317, 2011 | Potency, µM (series often up to 114 µM), for inactives: at the top dose activity change, negative = inhibition, usual class: inhibitors | Chromobox protein homolog 1 (Homo sapiens), P83916 | actives 0.56% (n = 390,000) | AlphaScreen HP1-beta / biotin-H3K9me3 peptide binding; also: nearly all actives have a fitted effect of over 70% in size
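Compound inhibition of the preformed complex between 50 nM HP1-beta and 50 nM biotinylated H3K9me3 peptide was read by AlphaScreen. Buffer was PBS pH 7.4 with 0.01% Tween-20. Incubations ran 30 min at room temperature, with 10 ug/mL donor/acceptor beads.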
Sfp inh: qHTS Assay for Inhibitors of Bacillus subtilis Sfp phosphopantetheinyl transferase (PPTase). 4'-phosphopantetheinyl transferase ffp (Bacillus subtilis), Q9F4F7. Biochemical Sfp PPTase activity, qHTS. Potency, µM, for inactives: largest response in the series, negative = inhibition, actives largely listed as inhibitors. actives 3.5% (n = 310,000). AID 1490, 2009;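 also: the enzyme is Sfp with the accession as filed and its product quenches rhodamine fluorescence; 0% = enzyme reaction without inhibitor and -100% = no enzyme wells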
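Step 1, compound plus 15 nM Sfp-PPTase, 15 min, room temperature. Step 2, add rhodamine-CoA (5 uM) and BHQ-2-YbbR (12.5 uM). Step 3, read 525/598 nm fluorescence at 0 and 30 min.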
PLK1 PBD inh: qHTS for Inhibitors of PLK1-PDB (polo-like kinase 1 - polo-box domain): Primary Screen; actives 2.8% (n = 360,000); Plk1 PBD binding of FITC phosphopeptide, fluorescence polarization; AID 720504, 2013; Potency, µM, without a hit: max response, negative = inhibition, usual class: inhibitors; also: series mostly up to about 57 µM; % is scaled to controls: 0 for no effect and ±100 for the full control effect; nearly all actives have a fitted effect of over 65% in size
BAZ2B block: qHTS Assay for Inhibitors of BAZ2B; Bromodomain adjacent to zinc finger domain protein 2B (Homo sapiens), Q9UIF8; AlphaScreen BAZ2B-H3K14Ac peptide displacement; Potency, µM (highest dose often 114 µM), inactives show at the top dose activity change, negative = inhibition, usual class: inhibitors; actives 4.4% (n = 360,000); AID 504333, 2011; also: % is scaled to controls: 0 for no effect and ±100 for the full control effect; nearly all actives have a fitted effect of over 60% in size
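BAZ2B 50 nM plus b-H3(5-23)K14Ac 50 nM, PBS pH 7.4/0.01% Tween-20, 30 min RT; compound added (max 110 uM), 30 min RT; streptavidin donor/Ni-chelate acceptor beads 10 ug/mL final, 20 min dark; AlphaScreen read.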
JMJD2A Tudor: qHTS Assay for Inhibitors of JMJD2A-Tudor Domain. Potency, µM (doses to about 114 µM), without a hit: top-dose activity change, negative = inhibition, actives largely listed as inhibitors. AID 504339, 2011. AlphaScreen JMJD2A-Tudor / H3K4me3 peptide binding. actives 4.4% (n = 390,000); also: % is scaled to controls: 0 for no effect and ±100 for the full control effect; nearly all actives have a fitted effect of over 50% in size
Target sequence (O75164 whole entry, looked up, the tested form may be a part): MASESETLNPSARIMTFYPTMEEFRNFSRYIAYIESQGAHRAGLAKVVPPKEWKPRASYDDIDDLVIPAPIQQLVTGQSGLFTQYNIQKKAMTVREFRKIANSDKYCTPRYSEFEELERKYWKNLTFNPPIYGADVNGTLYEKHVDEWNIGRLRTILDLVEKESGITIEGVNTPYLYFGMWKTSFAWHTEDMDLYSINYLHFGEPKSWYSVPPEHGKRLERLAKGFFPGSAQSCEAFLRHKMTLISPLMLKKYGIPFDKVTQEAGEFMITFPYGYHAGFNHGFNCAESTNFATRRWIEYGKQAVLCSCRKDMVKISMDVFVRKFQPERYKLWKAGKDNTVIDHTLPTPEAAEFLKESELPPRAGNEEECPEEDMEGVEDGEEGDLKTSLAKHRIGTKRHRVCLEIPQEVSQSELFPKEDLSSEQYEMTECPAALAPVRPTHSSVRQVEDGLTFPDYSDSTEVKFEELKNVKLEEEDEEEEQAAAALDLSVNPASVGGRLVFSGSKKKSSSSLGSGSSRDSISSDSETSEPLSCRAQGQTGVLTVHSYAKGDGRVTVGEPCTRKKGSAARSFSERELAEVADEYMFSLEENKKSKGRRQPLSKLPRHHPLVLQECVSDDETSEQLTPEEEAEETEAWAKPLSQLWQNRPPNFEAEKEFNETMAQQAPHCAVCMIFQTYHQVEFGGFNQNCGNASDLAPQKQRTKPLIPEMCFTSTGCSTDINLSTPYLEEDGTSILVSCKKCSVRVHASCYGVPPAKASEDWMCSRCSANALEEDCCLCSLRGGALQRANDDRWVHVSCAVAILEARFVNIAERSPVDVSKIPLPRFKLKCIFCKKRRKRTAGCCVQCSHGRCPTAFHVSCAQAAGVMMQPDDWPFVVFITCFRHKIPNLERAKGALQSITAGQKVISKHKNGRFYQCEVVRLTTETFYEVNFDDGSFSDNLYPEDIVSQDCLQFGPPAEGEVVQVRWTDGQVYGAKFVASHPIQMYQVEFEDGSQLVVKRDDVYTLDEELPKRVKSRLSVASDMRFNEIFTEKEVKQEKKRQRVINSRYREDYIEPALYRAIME
G9a block: qHTS Assay for Inhibitors of Histone Lysine Methyltransferase G9a; Histone-lysine N-methyltransferase EHMT2 (Homo sapiens), Q96KQ7; G9a H3K9 monomethylation, AlphaScreen, 2 h; Potency, µM (series often up to 102 µM), without a hit: top-dose activity, negative = inhibition, actives largely listed as inhibitors; actives 8.8% (n = 350,000); AID 504332, 2011; also: % is scaled to controls: 0 for no effect and ±100 for the full control effect; nearly all actives have a fitted effect of over 75% in size
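Readings reflect AlphaScreen signal from monomethyl-H3K9 antibody detection. HMT at 20 nM; substrate b-H3K9 500 nM; cofactor SAM 20 uM; 2 h RT reaction; compounds tested as titrations in qHTS with 15 min preincubation.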
* hit, by the source's call; ? = inconclusive; nt = not tested or not shown; [ ] = another dose, or the depositor's remark. Only some compounds are listed: those with a hit (about 12% of all), similar ones and a draw of the others. Calls follow the shape of the dose curve; as a rule, active = well fitted curve in the direction sought with a large enough effect; inconclusive = small, poorly fitted or top-dose-only effect, or another doubt; inactive = no such curve, though single readings can be large; an effect the other way counts as inactive or inconclusive. Potency is read from the fitted curve at half-maximal effect.

SMILES	HP1b binding inh	Sfp inh	PLK1 PBD inh	BAZ2B block	JMJD2A Tudor	G9a block
Cc1cc(N2C(=O)C(O)=C(C(=O)c3ccc(C)o3)C2c2cccc(Oc3ccccc3)c2)no1 (stereo not given)	-32.5%[57 µM]	-26.6%	23.8µM*	-23.8%	35.5µM*	nt
O=C1OCCC1Sc1nnc(-c2ccc(F)cc2)n1Cc1ccccc1 (stereo not given)	19.3%	5.4%	-9.8%	5.6%	-1.4%	-11.1%[59 µM]
Cc1cc([N+](=O)[O-])nn1CC(=O)N/N=C/c1ccc(O)cc1O	50.3%	29.5%	1.4%	89.1µM*	?	9.6%
C=CCc1c(O)c(CC)cc2c(C)cc(=O)oc12	26.2%	-8.6%	1.8%	0.1%	-11.9%	6.9%
CCCCOC(=O)C1CN(c2ccccc2)N=C1C(C)=O (stereo not given)	113.5%	4.5%	26.7µM*	84.1%	43.5%	nt
COC(=O)C/C=C\[C@@H](C)[C@@H](/C=N\O[C@@H](C)c1cn([C@H]2COC[C@H]2O)nn1)NS(=O)(=O)c1ccc(C)cc1	nt	-6.6%	nt	nt	nt	nt
Cc1sc(NC(=O)c2cccs2)nc1-c1ccccc1	31.3%	14.5%	-6.3%	-0.7%	-26.4%	-50.7%
CCCCNC(=O)c1c(N)n(/N=C/c2ccccn2)c2nc3ccccc3nc12	nt	?	nt	-14.4%	nt	-29.7%
COc1cc(Cl)ccc1OCc1cc(C(=O)N2CCCCCCC2)no1	29.8%	-12.0%	-14.5%	-11.6%	-6.5%	124.3%
O=C(Nc1cc(S(=O)(=O)Nc2ccc(Cl)cc2)ccc1O)c1ccc(S(=O)(=O)N2CCCCCC2)cc1	-18.0%	3.16µM*	11.9µM*	?	-20.6%	-114.6%[59 µM]
COc1ccc(CCNC(=S)NC(=O)c2ccc(Br)cc2)cc1OC	11.7%	1.1%	-25.1%	31.6µM*	-34.4%	-32.0%
Fc1ccc(COc2ccccc2C(=S)N2CCCC2)cc1	?	?	4.23µM*	-6.6%	79.4µM*	1.78µM*
COc1cccc(NC(=O)CN(C)C(=O)c2ccc(-c3cccc(C(F)(F)F)c3)o2)c1	39.0%	nt	1.1%	-5.6%	-15.2%	-24.2%
COc1cc(NC(=O)c2ccc(=O)[nH]n2)cc(OC)c1OC	14.7%	12.4%	-2.8%	7.4%	-4.9%	-8.8%
CC1(C)C2CCC1(C)C(OC(=O)CNc1ccccc1)C2 (stereo not given)	43.3%	-4.0%	18.9µM*	12.3%	0.0%[11.4 µM]	-5.2%[12.7 µM]
COc1ccccc1N(CC(=O)NC1CC2CCC1C2)S(=O)(=O)c1ccc(C)cc1 (stereo not given)	8.6%	0.5%	-2.3%	-14.5%	-16.6%	nt
CCC(=O)Nc1ccc(Cl)c(NC(=S)NC(=O)c2ccco2)c1	0.4%	-12.2%	26.7µM*	2.2%	-30.9%	?
Cn1cc(CNC(=O)CC2C(=O)NCCN2CC(C)(C)C)cn1 (stereo not given)	9.6%	14.3%	-13.5%	2.0%	-4.2%	50.1µM*
COc1ccc(Nc2nnc(SCC(=O)c3cc4ccccc4o3)s2)cc1	7.7%	?	-10.8%	?	-22.9%	-134.0%[59 µM]
O=[N+]([O-])c1ccc(NC(=S)N2CCc3ccccc32)cc1	-15.5%	-1.3%	-15.5%	?	?	35.5µM*
Cc1ccc(N=C2NC(=O)/C(=C\c3cccs3)S2)cc1C	7.9%	2.0%	-18.8%	11.9%	?	2.82µM*
O=C(O)CN1C(=O)/C(=C/c2ccc(SCc3ccccc3)o2)SC1=S	?	14.1µM*	9.8%	25.1µM*	56.2µM*	17.8µM*
CCOc1ccc(NC(=O)CC2C(=O)N(c3cccc(C)c3)C(=O)N2CCC2=CCCCC2)cc1 (stereo not given)	42.8%	nt	nt	-11.5%	?	0.0%[59 µM]
COCCCN1C(=O)C(CC(=O)NCCCN(C)C)CC(C(=O)N2CCOCC2)=C1C (stereo not given)	nt	nt	-6.9%	nt	nt	nt
Cc1cc(C)c(Nc2n[nH]c(=S)s2)cc1C	nt	nt	26.7µM*	nt	nt	nt
COc1ccc(C2=NN(c3ccccc3)C(=O)/C2=C\c2ccc(O)c(OC)c2)cc1	15.8µM*	4.6%	?	25.1µM*	15.8µM*	15.8µM*
